Consider 22 compounds from PubChem BioAssay AID602340 (Broad Institute, 2012).

Structures are written as SMILES. The campaign covered roughly 330,000 compounds. About 2,600 (0.79%) were called active.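 The calls were made as follows: active = mean ATP rescue above about 67%, or every replicate alone reaching that limit (limit read from the data, passing the limit was not always enough); inconclusive = no clear call, values can overlap the other calls; inactive = mean under the limit and some replicate under it.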 The list comes from a sample in which actives are over-represented; it also holds similar structures and randomly drawn compounds.

This experiment can be described thus: protection of differentiated C2C12 cells from simvastatin – single point, plate reader, primary screen (AID 602340).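 Also: myotubes were challenged with 10 µM simvastatin during compound exposure.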 Conditions: C2C12 myotubes + simvastatin, ATP luminescence, 48 h; at 7.49 µM; hits give high values; scaled: DMSO 0, geranylgeraniol control 100.
In the case of `O=C(C[C@@H]1C[C@H]2c3cc(NC(=O)Nc4ccccc4)ccc3O[C@H]2[C@@H](CO)O1)NCc1cccnc1`, the rescue of ATP level was 4.89% (inactive).
The figure for `O=C(NCc1ccco1)c1ccc(Cn2c(=O)c3sccc3n(Cc3ccc(F)cc3)c2=O)cc1` is -13.7% (inactive); for `COc1ccc(C)cc1NC(=O)NCc1ccccn1` it is -3.96% (inactive).
In the case of `Cc1c(C(=O)N2CCN(c3ccc(F)cc3)CC2)oc2c1C(=O)CCC2`, the rescue of ATP level was 87.3% (active).
Consider `COc1ccccc1CNC(=O)C[C@@H]1CC[C@H](NC(=O)CN(C)C)[C@@H](CO)O1`, for which the rescue of ATP level was 2.77% (inactive).
Then `Cc1c(Cl)c([N+](=O)[O-])nn1Cc1ccc(C(=O)N/N=C\c2cc(Cl)ccc2O)o1`, with 74.2% (active); and `C/C=C/c1ccc2c(c1)O[C@H](CN(C)C(=O)C1CCCCC1)[C@@H](C)CN([C@@H](C)CO)S2(=O)=O`, with 2.75% (inactive); and `COc1ccc2nc(N3C(=O)C(O)=C(C(=O)c4ccco4)C3c3ccco3)sc2c1` (configuration not stated), with 9.9% (inactive).
Then `CC=CCn1c(SCCCc2ccccc2)nc2c1c(=O)[nH]c(=O)n2C`, with 1.54% (inactive); and `CO[C@@H]1CN(C)C(=O)c2cc(NC(=O)NC3CCCCC3)ccc2OC[C@H](C)N(CC2CCOCC2)C[C@H]1C`, with -0.27% (inactive); and `CCOC(=O)C1CCN(C(=O)Cn2cc(C#N)c3ccccc32)CC1`, with 99.6% (active).
Then `CCCNC(=O)N1C[C@H](C)[C@@H](OC)CN(C)C(=O)c2ccc(NS(C)(=O)=O)cc2OC[C@@H]1C`, with -0.593% (inactive).
Turning to `Cn1c(=O)c2c(nc(CN3CCOCC3)n2Cc2ccccc2)n(C)c1=O`, the rescue of ATP level was 2.6% (inactive).
Take `COc1ccccc1CNC(=O)C1CCN(c2nc3ccccc3o2)CC1`: the rescue of ATP level is 15.8% (inactive).
The figure for `CC(=O)N1[C@@H](CO)[C@H](c2ccccc2)[C@@H]1CN(C(=O)c1ccccc1)C(C)C` is 3.57% (inactive); for `COc1ccc(NS(=O)(=O)c2ccc(NC(=O)C(C)(C(F)(F)F)C(F)(F)F)cc2)nn1` it is 113% (active).
Consider `CC(C)NC(=O)Nc1ccc2c(c1)CC(=O)N([C@H](C)CO)C[C@H](C)[C@@H](CN(C)C(=O)Nc1ccc(F)cc1)O2`, for which the rescue of ATP level is -12.6% (inactive).
As for `Cn1c(N)c(C(=O)COC(=O)COc2ccc(Cl)cc2)c(=O)n(C)c1=O`, the rescue of ATP level is 9.73% (inactive).
The figure for `O=C(C[C@@H]1C[C@H]2c3cc(NC(=O)Nc4ccccc4)ccc3O[C@H]2[C@@H](CO)O1)NC1CCCCC1` is 4.79% (inactive); for `CO[C@H]1CN(C)C(=O)c2ccc(NC(=O)c3ccccc3F)cc2OC[C@H](C)N(C(=O)c2ccccc2F)C[C@H]1C` it is -0.874% (inactive).
The figure for `CC(=O)C1=C(O)C(=O)N(c2ccc(S(N)(=O)=O)cc2)C1c1ccccc1F` (configuration not stated) is 106% (active).
The figure for `CCNC(=O)[C@H]1[C@H](CO)[C@H]2Cn3c(ccc(-c4ccc(OC)cc4)c3=O)[C@H]2N1Cc1ccccc1` is -6.11% (inactive).
